Screens as filed in PubChem.
An excerpt weighted towards active compounds, which were near 2.6% of everything screened.
Luciferase inh: inhibitors of firefly luciferase; 2.2% of 72,000 active; purified firefly luciferase, luminescence, 8 min; Potency, µM (series often up to 57.1 µM), hits mostly inhibitors; also: nearly all actives have a fitted effect of over 40% in size
Target sequence (P08659 whole entry, looked up): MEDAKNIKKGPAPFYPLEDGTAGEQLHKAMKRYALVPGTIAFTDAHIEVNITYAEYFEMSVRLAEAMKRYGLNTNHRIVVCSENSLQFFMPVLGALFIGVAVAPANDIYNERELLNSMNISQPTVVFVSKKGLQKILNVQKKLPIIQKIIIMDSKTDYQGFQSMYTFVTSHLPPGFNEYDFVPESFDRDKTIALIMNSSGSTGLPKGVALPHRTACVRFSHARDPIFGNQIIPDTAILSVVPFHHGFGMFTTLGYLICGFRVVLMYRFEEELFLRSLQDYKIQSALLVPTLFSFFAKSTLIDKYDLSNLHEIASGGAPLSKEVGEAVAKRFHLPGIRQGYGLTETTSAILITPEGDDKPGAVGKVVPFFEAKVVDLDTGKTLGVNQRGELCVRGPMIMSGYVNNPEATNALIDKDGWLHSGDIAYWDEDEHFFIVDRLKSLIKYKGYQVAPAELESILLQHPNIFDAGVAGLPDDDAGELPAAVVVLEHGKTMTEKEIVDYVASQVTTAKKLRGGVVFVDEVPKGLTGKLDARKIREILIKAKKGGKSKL
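qHTS concentration-response profiling: light output of P. pyralis luciferase with luciferin and 10 uM ATP, imidazole buffer pH 7.2. Read by luminescence after 8-min room-temperature incubation.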
p53ts 39C tox: kills p53ts cells at the nonpermissive temperature; H1299-p53A138V viability at 39C, ATP luminescence, 24 h; Potency, µM (titrated, usually from 46.1 µM), most hits filed as cytotoxic; 1.5% of 130,000 active; AID 902; also: nearly all actives have a fitted effect of over 55% in size
p53ts 32C kill: kills p53ts cells at the permissive temperature; H1299-p53A138V at 32C, ATP luminescence viability, 24 h; 0.93% of 130,000 active; Potency, µM (top dose mostly 46.1 µM), hits mostly cytotoxic; also: nearly all actives have a fitted effect of over 55% in size
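ATP-content luminescence (ATPlite) read-out after 24 h compound exposure at 32C in H1299-p53A138V cells (600/well). Tested up to 46 uM. Normalized to DMSO (0%) and 100 uM tamoxifen (100% killing); Hill-fit AC50.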
Each line names hits and unclear results; the compound was inactive in the other large screens. Calls follow the shape of the dose curve; as a rule, active = well fitted curve in the direction sought with a large enough effect; inconclusive = small, poorly fitted or top-dose-only effect, or another doubt; inactive = no such curve, though single readings can be large; an effect the other way counts as inactive or inconclusive.

COc1ccc(NC(=O)CN2C(=O)CSc3ccc(S(=O)(=O)N(C)C)cc32)cc1OC	none (no result: Luciferase inh)
COc1ccc(NC(=O)C(C)NS(=O)(=O)c2ccc(NC(C)=O)cc2)cc1Cl (centres undefined)	none
CCOc1ccc(-c2nc3ccccc3c(=O)o2)cc1	p53ts 39C tox 2.5µM, p53ts 32C kill 2.5µM (no result: Luciferase inh)
CC(C)NC(=O)NC(=O)COc1ncnc2sccc12	none
Cc1cc(C)c(NC(=O)CSc2nncn3c2cc2oc(C)cc23)c(C)c1	none (no result: Luciferase inh)
CC(=O)Nc1nonc1-c1nnc(SCC(=O)Nc2cccc(F)c2)n1-c1ccccc1	none (no result: Luciferase inh)
Cc1ncsc1C(=O)Nc1nc2c(s1)CCCC2	Luciferase inh 20µM, p53ts 39C tox inconclusive, p53ts 32C kill inconclusive
Cc1ccc(-c2nnc(-c3ccccc3)o2)cc1Br	none (no result: p53ts 39C tox, p53ts 32C kill)
CNC(=O)c1cc2ccccc2o1	none
c1ccc(-c2nc3ccccc3o2)nc1	p53ts 39C tox inconclusive, p53ts 32C kill inconclusive
O=C(CSc1nc2nccnc2c(=O)n1CCc1c[nH]c2ccccc12)Nc1ccccc1	none (no result: Luciferase inh)
c1ccc2c(c1)Cn1c-2nc2ccccc21	Luciferase inh 13µM, p53ts 39C tox 7.9µM, p53ts 32C kill 13µM
COc1cc(Cl)c(C)cc1NC(=O)Cn1ncc2c1-c1cc(C)ccc1OC2	p53ts 39C tox 13µM (no result: Luciferase inh)
CCc1ccc(-n2nc3cc(C)c(NC(=O)c4cc(Cl)ccc4OC)cc3n2)cc1	none (no result: Luciferase inh)
Cc1sc(NC(=O)c2cccs2)c(C(N)=O)c1C	Luciferase inh 13µM, p53ts 39C tox inconclusive, p53ts 32C kill inconclusive
COc1cccc(C(=O)Nc2ccccc2C(=O)OCc2cc(=O)n3c(C)csc3n2)c1	none (no result: Luciferase inh)
COc1ccccc1CNC(=O)CSc1ncc(S(=O)(=O)c2ccc(C)c(Cl)c2)c(=O)[nH]1	none (no result: Luciferase inh)
CN1c2cc(Cl)ccc2-c2nc(SCC(=O)Nc3ccc(F)cc3F)ncc2S1(=O)=O	p53ts 39C tox 10µM (no result: Luciferase inh)
CN=CC1=C(O)c2ccccc2C1=O	none
CCC(=O)OC1C2CC3=C4CC(=O)OC(c5ccoc5)[C@]4(C)CCC3[C@@](C)(C2=O)C(CC(=O)OC)C1(C)C (some centres undefined)	none (no result: Luciferase inh)
O=C1C(C=Nc2ccccc2O)=C(O)c2ccccc21	Luciferase inh 7.9µM, p53ts 39C tox inconclusive, p53ts 32C kill 10µM
COc1ccccc1NC(=O)C1=C(C)Nc2nc(SCc3ccccc3)nn2C1c1cccc(O)c1 (centres undefined)	none (no result: Luciferase inh)
CCCCc1ccc(NC(=O)CSc2nnc3[nH]c(=O)cc(C)n23)cc1	p53ts 39C tox inconclusive (no result: Luciferase inh)
O=C(Nc1cccnc1)c1cn(-c2ccccc2)nc1-c1cccs1	Luciferase inh 10µM, p53ts 39C tox inconclusive
CC(C)C(=O)Nc1ccc(NC(=O)c2cccs2)cn1	none
COCC(=O)Nc1nc2ccc(S(C)(=O)=O)cc2s1	none
O=C(CSc1nccn1Cc1ccccc1)Nc1ccc2c(c1)OCO2	p53ts 39C tox inconclusive (no result: Luciferase inh)
Cc1ccc2cc3c(N)c(C(=O)N4CCOCC4)sc3nc2c1	Luciferase inh 13µM, p53ts 39C tox inconclusive, p53ts 32C kill inconclusive
COc1ccc(OC)c(NC(=O)c2c(N3CCCC3=O)c3cc(OC)ccc3n2C)c1	none (no result: Luciferase inh)
Cc1ccc(-c2noc(CNC(=O)COc3cc(C)c(Br)c(C)c3)n2)cc1	none (no result: Luciferase inh)
COc1ccc(C2C3=C(N=C4SCC(=O)N42)c2ccccc2CC3)cc1OC (centres undefined)	none
Cc1cccc(C)c1NC(=O)CN(C)S(=O)(=O)c1ccc2c(c1)n(C)c(=O)c(=O)n2C	none (no result: Luciferase inh)
N#CC(C#N)=c1ccc2c(c1)NC1(CCCCC1)N=2	Luciferase inh 7.94µM
COc1ccccc1NC(=O)CSc1nnc(-c2ccco2)n1Cc1ccco1	Luciferase inh 25µM
Cc1nn(-c2ccc(N3CCCC3)nn2)c(C)c1CCC(=O)Nc1ccccc1	none (no result: Luciferase inh)
CC(C)(SCc1ccccc1)[C@H](N)C(=O)O	none
c1ccc(Nc2cc(-c3ccoc3)ncn2)cc1	p53ts 39C tox inconclusive
Cc1ccc(Oc2coc3cc(OCC(=O)NC4CCCCC4)ccc3c2=O)cc1	none (no result: Luciferase inh)
O=C(CN1C(=O)C2(SCC(=O)N2c2ccccc2)c2ccccc21)Nc1ccccc1C(F)(F)F (centres undefined)	none (no result: Luciferase inh)
CN1CCN(c2ccc(NC(=O)c3ccc4c(c3)OCO4)cc2)CC1	Luciferase inh 25µM, p53ts 39C tox inconclusive, p53ts 32C kill inconclusive
O=C(c1ccncc1)N1CCC2(CCCN(c3ccncc3)C2)CC1	none
Cc1ccc2c(c1)-c1onc(C(=O)N3CCN(c4ccc(Cl)cc4)CC3)c1CO2	none (no result: Luciferase inh)
Cc1cccc(NC(=O)c2ccc(Cn3nc(N4CCN(c5ccccc5)CC4)ccc3=O)o2)c1C	none (no result: Luciferase inh)
Cc1cc(C)n(CCOC(=O)c2sc3ccccc3c2Cl)n1	Luciferase inh 16µM
O=C(Cc1ccc(Cl)cc1)NCC(c1cccs1)S(=O)(=O)c1ccccc1 (centres undefined)	none (no result: Luciferase inh)
CSc1ccc(/C=C/c2nc3ccccc3n2S(=O)(=O)c2ccc(Br)cc2)cc1	p53ts 39C tox 1.1µM, p53ts 32C kill 3.2µM (no result: Luciferase inh)
COc1ccccc1N=c1oc2cc(O)ccc2cc1C(N)=O	Luciferase inh 7.9µM, p53ts 39C tox 13µM, p53ts 32C kill inconclusive
Cc1ccc2oc(C(=O)Nc3ccc(S(=O)(=O)Nc4nccc(C)n4)cc3)cc(=O)c2c1	none (no result: Luciferase inh)
C/C(O)=C(/N=O)C(=O)Nc1ccccc1	none
Cc1noc(C)c1C(=O)N1CCC2(CC1)CCN(c1ccncc1)CC2	none
CCOC(=O)c1ccc(NC(=O)C2CCCN(c3ncnc4onc(C)c34)C2)cc1 (centres undefined)	none (no result: Luciferase inh)
CN(C)c1ccc(N=Cc2nc(-c3ccccc3)oc2O)cc1	none
COc1ccc(-c2nc3nc(C)cc(N4CCN(c5cccc(C(F)(F)F)c5)CC4)n3n2)cc1	none (no result: Luciferase inh)
Cc1cc(C)n(-c2nc3ccccc3nc2Nc2ccc(N(C)C)cc2)n1	none (no result: Luciferase inh)
O=C(Nc1ccc(F)cc1)c1ccc2c(c1)NC(=O)c1ccccc1S2	none (no result: Luciferase inh)
COc1ccc(CNc2ncnc3c2cnn3-c2ccc(C)c(C)c2)cc1	none (no result: Luciferase inh)
Cc1ccc(C(=O)Nc2nc3ccc(S(C)(=O)=O)cc3s2)o1	p53ts 39C tox 12.6µM, p53ts 32C kill 11.2µM (no result: Luciferase inh)
Cc1ccc(CNC(=O)c2cc3ccc4cccnc4c3[nH]2)cc1	none (no result: Luciferase inh)
Cc1cc(Nc2cccc(F)c2)nc(-c2ccccc2O)n1	p53ts 39C tox 16µM, p53ts 32C kill inconclusive
C=C1CC[C@@H]2[C@](C)(CC[C@@H](O)[C@]2(C)CO)[C@@H]1C/C=C1/C(=O)OC[C@H]1O	none (no result: p53ts 39C tox, p53ts 32C kill)
O=C(CCNc1ccccc1)c1ccc2c(c1)OCO2	Luciferase inh 16µM
CCCCCn1c(C(C)NC(=O)c2ccccc2)nc2ccccc21 (centres undefined)	none (no result: Luciferase inh)
Cc1cccc(NC(c2cccc(Cl)c2)c2ccc3cccnc3c2O)n1 (centres undefined)	p53ts 39C tox 13µM (no result: Luciferase inh)
COc1ccc(Nc2nnc(-c3ccc(C)c(S(=O)(=O)NCc4nc5ccccc5[nH]4)c3)c3ccccc23)cc1	none (no result: Luciferase inh)
Cc1ccc(SCC(=O)Nc2cccc(-c3nc4cc(Cl)ccc4o3)c2C)cc1	p53ts 39C tox inconclusive (no result: Luciferase inh)
O=C(CSc1ncnc2sc3c(c12)CCCC3)c1ccco1	Luciferase inh 31.6µM
COc1ccccc1C(=O)OCc1cc(=O)n2c(C)csc2n1	p53ts 39C tox 0.13µM, p53ts 32C kill inconclusive (no result: Luciferase inh)
COCCCn1c(SCC(=O)NC2CCCC2)nnc1-c1ccco1	none
